TRHR enhancer-1: allosterically enhances the human TRH receptor. TRHR cells, fluo-8 calcium fluorescence, EC20 TRH enhancement. P34981. 360,000 tested, 0.66% active. AID 493056. enhancement, % at 2 µM; in the data active means enhancement above about 30%; further: 0% is about no effect
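Enhancer read-out: after compound pinning and an initial kinetic agonist-mode read, an EC20 of TRH (10 nM final) was injected and fluo-8 calcium signal (Ex 480/Em 530) followed at 1 s/cycle for 100 cycles in TRHR-expressing cells.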
TRPML1 ag: activates the human TRPML1 channel. 410,000 tested, 0.12% active. TRPML1-expressing cells, Ca2+ dye fluorescence, FDSS. Q9GZU1. activation, % (concentration not given with the values); in the data active means activation above about 50%; inconclusive means mostly about 30% to 49%; further: 0% is about no effect
Target sequence (Q9GZU1 whole entry, looked up): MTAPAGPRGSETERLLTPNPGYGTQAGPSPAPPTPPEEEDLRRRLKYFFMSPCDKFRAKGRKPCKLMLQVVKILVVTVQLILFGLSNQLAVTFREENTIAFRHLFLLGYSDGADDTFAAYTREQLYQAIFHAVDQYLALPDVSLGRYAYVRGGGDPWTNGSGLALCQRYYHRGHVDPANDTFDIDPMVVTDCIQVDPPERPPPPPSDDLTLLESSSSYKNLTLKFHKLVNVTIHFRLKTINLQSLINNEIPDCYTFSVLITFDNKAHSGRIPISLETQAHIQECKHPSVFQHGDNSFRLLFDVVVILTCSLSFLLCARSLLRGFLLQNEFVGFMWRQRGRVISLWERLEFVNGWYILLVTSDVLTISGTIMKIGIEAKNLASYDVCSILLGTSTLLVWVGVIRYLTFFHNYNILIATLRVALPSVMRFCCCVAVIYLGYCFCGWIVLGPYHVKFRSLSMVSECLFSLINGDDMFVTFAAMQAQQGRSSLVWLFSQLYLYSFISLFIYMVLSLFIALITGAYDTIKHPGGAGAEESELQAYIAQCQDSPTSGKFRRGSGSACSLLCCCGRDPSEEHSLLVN
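In this qHTS format, compounds were pin-transferred onto Ca8-dye-loaded TRPML1-DL cells induced with Tet overnight, and intracellular Ca2+ fluorescence was recorded kinetically for 110 s after a 10 s baseline. A subsequent 4uM final 54-4 (EC80) addition followed by a second 110 s read served as the antagonist phase.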
hERG WT inh: KCNH2 (human, wildtype) channel inhibition; AID 720551; U2OS, BacMam KCNH2, thallium flux FluxOr; hits give low values; 340,000 tested, 0.37% active; Q12809; activity change, % at 1.84 µM;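 active means maximum activity change below -70%; inconclusive means maximum activity change between -70% and -50%; inactive means maximum activity change above -50%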; further: on the % scale 0 is the no-effect control and ±100 the full control effect
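U2OS cells were transduced with wild-type KCNH2 virus (2.03 x 10^8 / mL) for 4 h at room temperature, then cultured overnight at 37 C. Thallium flux was read with FluxOr dye. Rate constants were normalized to DMSO controls.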
TRPML1 inh: inhibitors of human TRPML1 channel; TRPML1-inducible cells, Ca2+ dye fluorescence, FDSS; hits give low values; inhibition of EC80 agonist-evoked calcium signal; activity change, negative = inhibition, % (concentration not given with the values); 390,000 tested, 0.02% active; AID 624415; in the data active means activity change below about -50%; inconclusive means between about -30% and that limit;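 further: stimulus is agonist 54-4 at its EC80 concentration; on the % scale 0 is the no-effect control and ±100 the full control effect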
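Calcium fluorescence in TRPML1-DL cells induced overnight with Tet: a 110 s read after compound pin addition, then a 110 s antagonist read after challenge with 54-4 at 4 uM final (EC80).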
TRHR agonist-1: activates the human TRH receptor; TRHR cells, calcium flux fluo-8, FDSS agonist mode; activation, % at 2 µM; 360,000 tested, 0.18% active; in the data active means activation above about 30%; further: 0% is about no effect
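In this calcium-flux screen, cells bearing human TRHR are dye-loaded with fluo-8, baselined for 10 cycles, then exposed to library compounds; positive kinetic calcium responses during the agonist phase mark hits, with TRH as control.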
KCNH2 3.1 inh: blocks the human KCNH2 3.1 channel isoform; U2OS KCNH2 3.1, thallium flux FluxOr; hits give low values; activity change, % (tested at about 1.8 µM); 340,000 tested, 0.95% active; AID 720553;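 active means maximum activity change below -70%; inconclusive means maximum activity change from -70% to -50%; inactive means maximum activity change above -50%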;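 further: thallium influx rate constant from kinetic fluorescence after stimulation buffer; on the % scale 0 is the no-effect control and ±100 the full control effect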
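U2OS cells transduced with KCNH2 3.1 mutant virus (1.77 x 10^8 /mL, 4 h), plated overnight at 37 C, loaded 45 min with FluxOr dye plus Red40 quencher. Thallium flux rate constant from kinetic reads after stimulation buffer, normalised to controls.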
TRHR enhancer-2: confirmation of human TRH receptor allosteric enhancers | AID 493076 | shares compounds with TRHR enhancer-1 | TRH receptor cell assay, enhancer confirmation qHTS | activity change, negative = inhibition, % at 46.1 µM | 970 tested, under 10 active;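 further: compound effect scored on response to added TRH at EC20 of 10 nM; 0% is about no effect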
TRHR agonist-2: human TRH receptor agonism confirmation; shares compounds with TRHR enhancer-1; TRHR-expressing cells, agonist activation read-out; Potency, µM (series often up to 46.1 µM), without a hit: at the highest dose activation, actives largely listed as activators; 970 tested, 8% active; further: potency means the concentration at half of the fitted maximal effect; 0% is about no effect; nearly all actives have a fitted effect of over 75% in size
Starred values were filed as active, the others as inactive; i = inactive; ? = inconclusive; / = no result shown. Most compounds without a hit are left out; they make up all but 1.7% or so of the library. Unless noted, the call rests on the fitted dose curve; in most records, active means well fitted curve in the direction sought with a large enough effect; inconclusive means small, poorly fitted or top-dose-only effect, or another doubt; inactive means no such curve, though single readings can be large; an effect the other way counts as inactive or inconclusive.

SMILES	TRHR enhancer-1	TRPML1 ag	hERG WT inh	TRPML1 inh	TRHR agonist-1	KCNH2 3.1 inh	TRHR enhancer-2	TRHR agonist-2
O=c1ccn([C@@H]2O[C@H](CNS(=O)(=O)C3CC3)[C@@H](O)[C@H]2O)c(=O)[nH]1	/	-1	7	-1	/	1	/	/
Cc1ccc(C(=O)NCC(=O)OC(C(=O)Nc2cc(C(F)(F)F)ccc2Cl)c2ccccc2)cc1 (centres undefined)	-10	/	/	/	3	/	/	/
CNS(=O)(=O)c1ccc(CNC[C@H]2O[C@@H](n3ccc(N)nc3=O)[C@H](O)[C@@H]2O)cc1	/	0	-4	3	/	6	/	/
CCOc1ccc(NC(=O)Nc2nc3ccc(S(C)(=O)=O)cc3s2)cc1	58*	-1	3	-6	1	/	-1	-1%
COc1ccc(C(CNC(=O)c2ccc(Cl)c(NC(=O)c3cccs3)c2)N2CCCC2)cc1 (centres undefined)	60*	0	21	3	1	-5	-1	3%
CC(=O)c1cccc(NC(=O)Nc2ccccc2)c1	-5	0	5	6	1	2	/	/
OCCC1CN(Cc2cc3c(cc2Cl)OCO3)CCN1C1CCCC1 (centres undefined)	54*	0	47	11	0	7	0	5%
CCn1ccnc1[C@@H]1C[C@H]2CN(Cc3ccccc3OC)C(=O)[C@]23CCCN13	46*	1	-27	18	0	12	-7	0%
Cc1cc(=O)oc2c(CN3CCCC3)c(O)c(Cl)cc12	59*	0	2	-16	-2	2	-12	3%
COc1ccc(NC(=O)c2coc(=O)c3ccccc23)cc1OC	1	-1	/	-16	-3	/	/	/
CCC(Sc1nc2ccccc2[nH]1)C(=O)Nc1cc(C)on1 (centres undefined)	-3	0	1	-7	-1	8	/	/
O=c1c2ccccc2c(/C=N/NS(=O)(=O)c2ccccc2)c(O)n1-c1ccccn1	27	14	4	10	32*	-25	-6	4%
Cc1sc2ncn(/N=C/c3cn(-c4ccccc4)nc3-c3ccccc3)c(=O)c2c1C	-1	0	/	39	-2	/	/	/
Cc1cc(NC(=O)CN2C(=O)/C(=C/c3cccc(Br)c3)SC2=S)no1	47*	0	1	46	1	-20	7	2%
CN(C)c1ccc(/C=C/c2cc[n+](C)cc2)cc1	3	4	2	5	9	4	/	/
CC(C)(C)n1ncc2c(=O)n(Cc3cccc(F)c3)cnc21	/	0	/	6	/	/	/	/
COc1ccc(OC)c(CN2CCC(Cc3ccccc3)CC2)c1	3	0	38	-1	28	-11	-1	-1%
C[C@@H]1CCC(=O)N(CC[C@H](Oc2ccccc2)c2ccccc2)CC1	-4	2	7	33	-1	-20	/	/
CCc1c(C)nc2[nH]nc(-c3ccccc3)n2c1=O	6	4	-4	-8	0	19	/	/
Cn1nnnc1Sc1ncnc2scc(-c3ccc(C(=O)OC(C)(C)C)cc3)c12	4	/	/	/	0	/	/	/
C=CCn1c(-c2csc(-c3ccccc3)n2)n[nH]c1=S	14	1	6	10	0	1	/	/
CN(C)C(=O)c1ccc(NS(=O)(=O)c2ccc3c(c2)OCCO3)cc1	66*	1	-1	-3	0	2	-1	0%
Cc1ccc2[nH]c(CCN(C)C)c(CC#N)c2c1	66*	0	50	-13	0	-24	-6	?
CCOC(=O)c1nnn(-c2nonc2N)c1CSc1nnc(N)s1	52*	0	-2	6	0	6	-1	1%
O=C(NCC1CCCO1)c1ccc2c(=O)n(CCc3ccccc3)c(=O)[nH]c2c1 (centres undefined)	46*	0	2	-2	2	0	0	2%

Screening results deposited in PubChem BioAssay by National Center for Advancing Translational Sciences (NCATS).
